Where “and” joins values, the source holds several entries; their conditions need not be identical. Identical values can stand only once. Values without a mark were called inactive. Inconclusive results are not listed. Calls of active or inactive are those of the source. Unless noted, calls come from the whole dose curve; as a rule, active = well fitted curve in the direction sought with a large enough effect in the repeat runs; inconclusive = weak or mixed curves; inactive = no such curve, though single readings can be large; an effect the other way counts as inactive or inconclusive.

The target of experiment [1] is Luciferin 4-monooxygenase (Photinus pyralis) (UniProt P08659). Kind of experiment: qHTS assay to identify small molecule inhibitors of firefly luciferase (AID 1224835). Note: nearly all actives have a fitted effect of over 25% in size. Note: potency is the fitted concentration of half-maximal effect. In short, it runs like this:
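Inhibition of purified Photinus luciferase is measured by luminescence. Substrate levels (D-luciferin, ATP) sit at their KM values. Each compound is tested in a concentration series.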
(Quantitative high-throughput screening tests each substance at several concentrations.)

Experiment [2] is described as follows: qHTS assay to identify small molecule agonists of the constitutive androstane receptor (CAR) signaling pathway - cell viability counter screen (AID 1224836). Note: series mostly up to about 92 µM; nearly all actives have a fitted effect of over 45% in size. In short, it runs like this: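 Counter screen multiplexed with the CAR reporter readout: HepG2 cells co-transfected with hCAR and the CYP2B6-2.2kb construct receive a 15-concentration compound series and 0.75 uM PK11195 (final), then CellTiter-Fluor fluorescence is read after 23 h.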

Experiment [3] is described as follows: qHTS assay to identify small molecule antagonists of the constitutive androstane receptor (CAR) signaling pathway - cell viability counter screen (AID 1224837). Note: series mostly up to about 92 µM; nearly all actives have a fitted effect of over 45% in size. In a few lines: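 Cytotoxicity counter-screen: CellTiter-Fluor fluorescence after 23 h compound exposure (15-point qHTS) in double-stable HepG2-CYP2B6-hCAR cells, with 50 nM CITCO added.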
For experiment [4], the target named is Nuclear receptor subfamily 1 group I member 3 (Homo sapiens) (UniProt Q14994). As to the kind of experiment: qHTS assay to identify small molecule antagonists of the constitutive androstane receptor (CAR) signaling pathway (AID 1224838).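 Note: HepG2 cells stably expressing hCAR with CYP2B6 luciferase reporter stimulated by CITCO; nearly all actives have a fitted effect of over 40% in size.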 In a few lines:
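Antagonism measured as luciferase signal (ONE-Glo, 30 min, room temperature) in CAR-stimulated cells: HepG2-CYP2B6-hCAR double-stable line exposed 24 hr at 37 C to compound in a 15-point series plus 50 nM CITCO.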

For experiment [5] the target is unchanged. Kind of experiment: qHTS assay to identify small molecule agonists of the constitutive androstane receptor (CAR) signaling pathway (AID 1224839). For activation: series mostly up to about 92 µM. Note: nearly all actives have a fitted effect of over 15% in size. Note: potency is the fitted concentration of half-maximal effect. In short, it runs like this: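 A 15-concentration quantitative screen uses HepG2 cells co-transfected stably with human CAR and CYP2B6-2.2kb reporter. Treatment lasts 24 h with 0.75 uM PK11195 final present; ONE-Glo luminescence is the signal.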

The nature of experiment [6]: qHTS assay to identify small molecule antagonists of the estrogen related receptor signaling pathway with the pleiotropic PPARgamma coactivator (PGC) from Tox21 10K library - cell viability counter screen (AID 1224840; active = well fitted cell-killing curve with a large enough effect in the repeat runs, not every such curve was filed as active; note: nearly all actives have a fitted effect of over 40% in size). In short, it runs like this:
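Counter-screen for cytotoxicity: after 17.5 h compound exposure at 37 C, CellTiter-Fluor reagent added to PGC/ERR cells for 30 min and fluorescence read. Cells were seeded at 2,000 per well 6 h before dosing.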

The target of experiment [7] is Thyrotropin receptor (Homo sapiens) (UniProt P16473). Kind of experiment: qHTS assay to identify small molecule agonists of the thyroid stimulating hormone receptor (TSHR) signaling pathway (AID 1224843; calls by dose curve; note: nearly all actives have a fitted effect of over 45% in size; note: potency is the fitted concentration of half-maximal effect). In short, it runs like this: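 Agonist activity read as cAMP rise via d2/cryptate HTRF competition, 1 h room-temperature detection, in HEK293 cells expressing TSHR. Fifteen-point titrations, each run in triplicate, with a 30 min room-temperature incubation beforehand.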
Sequence of Thyrotropin receptor (Homo sapiens) (P16473 whole entry, looked up): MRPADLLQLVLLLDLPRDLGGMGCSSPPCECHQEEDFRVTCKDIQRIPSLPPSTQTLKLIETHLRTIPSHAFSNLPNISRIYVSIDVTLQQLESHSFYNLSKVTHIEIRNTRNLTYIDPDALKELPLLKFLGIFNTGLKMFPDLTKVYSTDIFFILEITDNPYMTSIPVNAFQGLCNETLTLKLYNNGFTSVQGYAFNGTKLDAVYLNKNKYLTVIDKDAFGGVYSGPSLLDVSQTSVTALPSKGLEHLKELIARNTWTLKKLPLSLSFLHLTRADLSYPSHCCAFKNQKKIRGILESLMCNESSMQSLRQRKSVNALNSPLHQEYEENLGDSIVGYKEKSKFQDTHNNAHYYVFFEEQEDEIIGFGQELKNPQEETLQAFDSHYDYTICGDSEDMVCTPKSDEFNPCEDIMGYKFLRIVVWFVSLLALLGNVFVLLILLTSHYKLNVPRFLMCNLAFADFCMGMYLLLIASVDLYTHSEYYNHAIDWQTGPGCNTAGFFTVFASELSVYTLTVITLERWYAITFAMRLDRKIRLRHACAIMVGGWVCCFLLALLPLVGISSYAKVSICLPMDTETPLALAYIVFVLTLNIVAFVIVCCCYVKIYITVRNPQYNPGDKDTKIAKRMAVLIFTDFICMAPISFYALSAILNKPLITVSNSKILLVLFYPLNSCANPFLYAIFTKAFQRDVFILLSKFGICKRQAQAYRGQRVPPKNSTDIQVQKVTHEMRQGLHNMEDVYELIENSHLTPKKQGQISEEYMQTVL

The nature of experiment [8]: qHTS assay to identify small molecule agonists of the hypoxia (HIF-1) signaling pathway - cell viability counter screen (AID 1224844; calls by dose curve; note: nearly all actives have a fitted effect of over 50% in size; note: potency is the fitted concentration of half-maximal effect). In short, it runs like this:
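Cytotoxicity measured by CellTiter-Glo ATP luminescence in the wells also read for beta-lactamase signal. Cells were HRE-bla ME-180 (2,000/well, 0.5% dialyzed FBS), exposed to compounds for 17 h at 37C.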

Experiment [9] in a line: qHTS assay to identify small molecule agonists of H2AX (AID 1224845; active = well fitted activation curve with a large enough effect in the signal ratio in the repeat runs, not every such curve was filed as active; the % refers to the signal ratio; note: potency is the fitted concentration of half-maximal effect). In short, it runs like this: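 Phospho-H2AX Ser139 measured by HTRF (ex 320 nm; em 665 and 620 nm) after 24 hr antibody incubation. Compounds, 15 concentrations, 0.76% DMSO, were applied to CHO-K1 cells for 3hr at 37C before lysis.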
A short description of experiment [10]: qHTS assay to identify small molecule agonists of the hypoxia (HIF-1) signaling pathway (AID 1224846; active = well fitted activation curve with a large enough effect in the signal ratio in the repeat runs, not every such curve was filed as active; the % refers to the signal ratio). In a few lines:
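Compounds added to ME-180 cells carrying hypoxia-response-element beta-lactamase reporter (0.5% dialyzed FBS, 5 h preplating), 17 h at 37C; agonist activity detected by CCF4-AM B/G FRET read-out.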

Experiment [11] can be described thus: qHTS RealTime-Glo MT Cell Viability Assay in HepG2 cells - 24 hour (AID 1224867). Note: nearly all actives have a fitted effect of over 50% in size. In a few lines: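 Real-time, nonlytic viability: 600 HepG2 cells/well mixed with NanoLuc enzyme plus prosubstrate; 5 h settle, compound (DMSO) added by pintool; luminescence monitored over 40 h at 37 C.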
Experiment [12] in a line: qHTS RealTime-Glo MT Cell Viability Assay in HEK293 cells - 32 hour (AID 1224868). Note: nearly all actives have a fitted effect of over 50% in size. Note: potency is the fitted concentration of half-maximal effect. In a few lines: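 Cells + reagent dispensed (600 cells/well, HEK293) → 5 h at 37 C/5% CO2 → 23 nL compound in DMSO pinned → 40 h at 37 C → luminescence read at 0, 8, 16, 24, 32, 40 h.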
Experiment [13] can be described thus: qHTS RealTime-Glo MT Cell Viability Assay in HepG2 cells - 40 hour (AID 1224870). Note: nearly all actives have a fitted effect of over 50% in size. In short, it runs like this:
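Real-time viability: cells seeded at 600 per well together with NanoLuc and cell-permeant prosubstrate, compounds added after 5 h incubation. Luminescence tracked at 0, 8, 16, 24, 32 and 40 h of exposure.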

Experiment [14] in a line: A CellTox Green Cytotoxicity Assay to monitor cytotoxicity in HEK293 cells - 40 hour (AID 1224871). Note: nearly all actives have a fitted effect of over 45% in size. In a few lines: (§1)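 Fluorescence from a DNA-binding dye excluded by viable cells was measured repeatedly in the same HEK293 wells (600 cells/well) during continuous compound exposure at 37 C. Each assay gives one read point: 0, 8, 16, 24, 32 or 40 h.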
Experiment [15] can be described thus: A CellTox Green Cytotoxicity Assay to monitor cytotoxicity in HEK293 cells - 0 hour (AID 1224869). Note: nearly all actives have a fitted effect of over 50% in size. In a few lines: as §1
The nature of experiment [16]: qHTS assay to identify small molecule agonists of H2AX - cell viability counter screen (AID 1224847; calls by dose curve; note: nearly all actives have a fitted effect of over 30% in size; note: potency is the fitted concentration of half-maximal effect). In a few lines: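 We seed wild-type CHO-K1 cells overnight, treat them for 3 hr at 37C with compounds in 15-concentration series, and quantify remaining viability by CellTiter-Glo luminescence.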

Sequence of Luciferin 4-monooxygenase (Photinus pyralis) (P08659 whole entry, looked up): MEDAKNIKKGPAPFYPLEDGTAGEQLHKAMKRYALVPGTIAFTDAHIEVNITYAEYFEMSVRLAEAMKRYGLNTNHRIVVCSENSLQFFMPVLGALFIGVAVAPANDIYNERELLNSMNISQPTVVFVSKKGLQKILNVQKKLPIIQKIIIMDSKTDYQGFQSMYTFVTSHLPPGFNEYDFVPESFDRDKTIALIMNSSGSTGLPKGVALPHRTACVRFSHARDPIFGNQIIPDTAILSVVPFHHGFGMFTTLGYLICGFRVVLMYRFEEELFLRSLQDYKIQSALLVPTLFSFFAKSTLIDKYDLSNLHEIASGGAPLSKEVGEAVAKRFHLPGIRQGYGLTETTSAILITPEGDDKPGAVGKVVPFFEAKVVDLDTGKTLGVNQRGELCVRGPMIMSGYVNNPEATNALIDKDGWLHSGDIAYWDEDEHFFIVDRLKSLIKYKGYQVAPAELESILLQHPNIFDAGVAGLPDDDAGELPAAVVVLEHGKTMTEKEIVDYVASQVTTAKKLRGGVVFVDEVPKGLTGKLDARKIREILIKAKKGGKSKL
Sequence of Nuclear receptor subfamily 1 group I member 3 (Homo sapiens) (Q14994 whole entry, looked up): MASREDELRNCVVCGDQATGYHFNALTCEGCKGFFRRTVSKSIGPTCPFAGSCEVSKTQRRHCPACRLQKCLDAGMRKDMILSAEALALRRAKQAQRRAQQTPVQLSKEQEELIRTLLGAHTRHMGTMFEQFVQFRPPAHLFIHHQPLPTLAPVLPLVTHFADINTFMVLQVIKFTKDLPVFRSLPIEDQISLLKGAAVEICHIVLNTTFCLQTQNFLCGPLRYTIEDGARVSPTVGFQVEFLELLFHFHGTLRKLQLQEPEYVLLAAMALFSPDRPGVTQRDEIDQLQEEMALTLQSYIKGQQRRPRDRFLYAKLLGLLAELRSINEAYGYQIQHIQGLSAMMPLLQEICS

With `CCCC(O)C(O)CO` (stereo not given), the Potency result in experiment [1], in experiment [2], in experiment [3], in [4], in [5] and in experiment [6] was “inactive” throughout. The Potency entry in [7], in [8], in [9], in [11], in [12] and in [13] was “inactive” in each case. Also, in [14], the Potency entry is “inactive”. For the same compound, the call in experiment [10] was inactive.
Consider `CC(=O)O[C@@H]1C[C@@H]2CC[C@@]1(C)C2(C)C`, for which the Potency result in experiment [1], in [2], in experiment [3], in experiment [4], in experiment [5] and in [6] was “inactive” in each case. The Potency result in [7], in experiment [8], in experiment [9], in experiment [11], in experiment [12] and in experiment [15] was “inactive” throughout. In addition, the Potency result in experiment [13] and in experiment [14] was “inactive” each time. Besides, the outcome in experiment [10] was inactive.
As for `CCCCCCS`, the Potency result in experiment [1], in experiment [2], in experiment [3], in experiment [4], in experiment [5] and in [6] was “inactive” throughout. The Potency result in experiment [7], in [8], in experiment [9], in [11], in [12] and in experiment [13] was “inactive” each time. Further, the Potency result in [14] was “inactive”. Also, in experiment [10], the outcome was inactive.
As for `Oc1cc2ccccc2cc1O`, the Potency entry in [1], in experiment [2], in [3], in experiment [4], in experiment [5] and in experiment [6] was “inactive” each time. The Potency result in experiment [7], in [8], in [16], in experiment [11], in [15] and in experiment [13] was “inactive” each time. For the same compound, in experiment [10], the compound was classed as inactive.
Consider `COc1cccc(O)c1`, for which the Potency entry in experiment [1], in [2], in experiment [3], in [4], in experiment [5] and in experiment [6] was “inactive” in each case. Besides, the Potency entry in experiment [8], in experiment [9], in experiment [11], in [12], in experiment [15] and in experiment [13] was “inactive” in each case. Besides, the Potency entry in experiment [14] is “inactive”. Besides, in experiment [10], the call was inactive.
As to `CC(=O)C=O`, the Potency entry in experiment [1], in experiment [2], in experiment [3], in [4], in experiment [5] and in experiment [8] was “inactive” throughout. For the same compound, the Potency entry in [9], in experiment [16], in experiment [11], in experiment [12], in experiment [15] and in [13] was “inactive” throughout. In experiment [14], the Potency result was “inactive”. The compound was classed as inactive in [10].
On to `C[Si](C)O[Si](C)C`, for which the Potency entry in experiment [1], in [2], in experiment [3], in experiment [4], in [5] and in [7] was “inactive” throughout. Moreover, the Potency result in experiment [8], in experiment [9], in experiment [16], in experiment [11], in experiment [12] and in experiment [15] was “inactive” throughout. Moreover, the Potency result in [13] and in experiment [14] was “inactive” in each case. For the same compound, the compound was called inactive in [10].
In the case of `Clc1ccc(C(c2ccccc2Cl)C(Cl)Cl)cc1` (stereo not given), the Potency entry in experiment [1], in experiment [2], in experiment [3], in [4], in [11] and in [15] was “inactive” each time. In addition, the Potency result in [13] and in [14] was “inactive” in each case. The Potency in experiment [5] is 13.7 µM (active) and 11.9 µM (active); in [7], 12.2 µM (active) and 5.31 µM (active); in experiment [8], 54.9 µM (active); in experiment [9], 113 µM (active); in experiment [16] it was 101 µM (active).
As to `CCCCCCCOC(=O)c1ccc(O)cc1`, the Potency in experiment [1] is 71 µM (active); in experiment [8], 55 µM (active); in [16] it was 101 µM (active); in experiment [12] it was 24.6 µM (active) and 21.9 µM (active). Also, the Potency result in experiment [2], in experiment [3], in [4], in experiment [5], in [6] and in [9] was “inactive” in each case. The Potency result in experiment [11], in [15] and in [13] was “inactive” throughout.

The values above are taken from PubChem BioAssay (Tox21).
